Assay results reported in PubChem BioAssay (Tox21).
Values without a mark were called inactive. Results filed as inconclusive are left out. Entries that show only a call come without a potency. The source made the active and inactive calls. Unless noted, calls follow the shape of the dose curve; as a rule, active = well fitted curve in the direction sought with a large enough effect in the repeat runs; inconclusive = weak or mixed curves; inactive = no such curve, though single readings can be large; an effect the other way counts as inactive or inconclusive.

Key:
[1] = biological target: Luciferin 4-monooxygenase (Photinus pyralis) (UniProt P08659); assay: qHTS assay to identify small molecule inhibitors of firefly luciferase (AID 1224835); also: nearly all actives have a fitted effect of over 25% in size; also: potency is read from the fitted curve at half-maximal effect
Sequence of Luciferin 4-monooxygenase (Photinus pyralis) (P08659 whole entry, looked up): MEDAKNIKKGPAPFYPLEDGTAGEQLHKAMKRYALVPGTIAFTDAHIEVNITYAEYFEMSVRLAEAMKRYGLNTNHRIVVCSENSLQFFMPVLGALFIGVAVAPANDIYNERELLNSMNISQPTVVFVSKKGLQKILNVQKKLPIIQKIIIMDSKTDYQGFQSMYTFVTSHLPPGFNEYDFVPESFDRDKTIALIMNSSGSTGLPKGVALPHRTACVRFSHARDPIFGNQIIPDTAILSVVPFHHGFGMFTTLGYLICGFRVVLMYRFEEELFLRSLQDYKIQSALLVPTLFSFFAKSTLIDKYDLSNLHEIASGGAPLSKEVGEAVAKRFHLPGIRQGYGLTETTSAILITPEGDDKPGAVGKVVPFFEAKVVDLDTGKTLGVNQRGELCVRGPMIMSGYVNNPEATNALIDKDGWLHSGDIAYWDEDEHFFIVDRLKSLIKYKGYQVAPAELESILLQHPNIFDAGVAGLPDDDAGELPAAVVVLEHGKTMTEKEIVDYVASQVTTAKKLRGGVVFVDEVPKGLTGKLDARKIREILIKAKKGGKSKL
Method in brief: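 Quantitative HTS format; KM concentrations of both substrates. Purified P. pyralis FLuc activity quantified from luminescence images.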

[2] = qHTS assay to identify small molecule agonists of the constitutive androstane receptor (CAR) signaling pathway - cell viability counter screen (AID 1224836); also: nearly all actives have a fitted effect of over 45% in size
Method in brief: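 Fluorescence from CellTiter-Fluor indicates live cells after 23 h exposure. The human hepatoma line expresses hCAR and a CYP2B6-2.2kb reporter. Incubation medium contains 0.75 uM PK11195 (final).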

[3] = qHTS assay to identify small molecule antagonists of the constitutive androstane receptor (CAR) signaling pathway - cell viability counter screen (AID 1224837); also: nearly all actives have a fitted effect of over 45% in size
Method in brief: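 Multiplexed cytotoxicity read-out for the CAR antagonist screen: double-stable HepG2-CYP2B6-hCAR cells co-treated with 50 nM CITCO (final) and compound over 15 concentrations, incubated 23 hr, then assessed by CellTiter-Fluor fluorescence.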

[4] = biological target: Nuclear receptor subfamily 1 group I member 3 (Homo sapiens) (UniProt Q14994); assay: qHTS assay to identify small molecule antagonists of the constitutive androstane receptor (CAR) signaling pathway (AID 1224838); also: nearly all actives have a fitted effect of over 40% in size
Sequence of Nuclear receptor subfamily 1 group I member 3 (Homo sapiens) (Q14994 whole entry, looked up): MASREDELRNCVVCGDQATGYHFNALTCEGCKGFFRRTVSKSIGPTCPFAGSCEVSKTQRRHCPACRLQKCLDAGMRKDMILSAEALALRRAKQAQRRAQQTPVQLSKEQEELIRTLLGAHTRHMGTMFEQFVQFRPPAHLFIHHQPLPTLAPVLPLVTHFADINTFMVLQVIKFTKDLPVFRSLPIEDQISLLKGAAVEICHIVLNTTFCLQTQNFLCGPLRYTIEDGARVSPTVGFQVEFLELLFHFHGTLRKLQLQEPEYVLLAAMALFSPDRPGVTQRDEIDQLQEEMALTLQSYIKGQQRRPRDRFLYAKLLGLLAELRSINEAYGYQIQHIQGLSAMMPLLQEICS
Method in brief: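 Compounds were titrated across 15 concentrations onto HepG2 cells double-stably expressing hCAR and a CYP2B6-2.2kb reporter, together with 50 nM CITCO (final). After 24 h at 37 C, luciferase activity was measured by luminescence.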

[5] = biological target: Nuclear receptor subfamily 1 group I member 3 (Homo sapiens) (UniProt Q14994); assay: qHTS assay to identify small molecule agonists of the constitutive androstane receptor (CAR) signaling pathway (AID 1224839); also: nearly all actives have a fitted effect of over 15% in size; also: potency is read from the fitted curve at half-maximal effect;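 as to activation: HepG2 cells stably carrying human CAR and a CYP2B6 luciferase reporter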
Method in brief: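 Stable hCAR/CYP2B6-2.2kb HepG2 line in DMEM with 10% FBS; compounds (15 concentrations) and 0.75 uM PK11195 final, 24 h at 37 C/5% CO2, then ONE-Glo luminescence after 30 min.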

[6] = qHTS assay to identify small molecule antagonists of the estrogen related receptor signaling pathway with the pleiotropic PPARgamma coactivator (PGC) from Tox21 10K library - cell viability counter screen (AID 1224840; active = well fitted cell-killing curve with a large enough effect in the repeat runs, not every such curve was filed as active; also: nearly all actives have a fitted effect of over 40% in size)
Method in brief: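 Step one, plate 2,000 PGC/ERR cells per well; step two, incubate 6 h at 37 C/5% CO2; step three, pin-transfer compounds; step four, incubate 17.5 h; step five, add CellTiter-Fluor and read fluorescence after 30 min.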

[7] = biological target: Thyrotropin receptor (Homo sapiens) (UniProt P16473); assay: qHTS assay to identify small molecule agonists of the thyroid stimulating hormone receptor (TSHR) signaling pathway (AID 1224843; calls by dose curve; also: nearly all actives have a fitted effect of over 45% in size)
Sequence of Thyrotropin receptor (Homo sapiens) (P16473 whole entry, looked up): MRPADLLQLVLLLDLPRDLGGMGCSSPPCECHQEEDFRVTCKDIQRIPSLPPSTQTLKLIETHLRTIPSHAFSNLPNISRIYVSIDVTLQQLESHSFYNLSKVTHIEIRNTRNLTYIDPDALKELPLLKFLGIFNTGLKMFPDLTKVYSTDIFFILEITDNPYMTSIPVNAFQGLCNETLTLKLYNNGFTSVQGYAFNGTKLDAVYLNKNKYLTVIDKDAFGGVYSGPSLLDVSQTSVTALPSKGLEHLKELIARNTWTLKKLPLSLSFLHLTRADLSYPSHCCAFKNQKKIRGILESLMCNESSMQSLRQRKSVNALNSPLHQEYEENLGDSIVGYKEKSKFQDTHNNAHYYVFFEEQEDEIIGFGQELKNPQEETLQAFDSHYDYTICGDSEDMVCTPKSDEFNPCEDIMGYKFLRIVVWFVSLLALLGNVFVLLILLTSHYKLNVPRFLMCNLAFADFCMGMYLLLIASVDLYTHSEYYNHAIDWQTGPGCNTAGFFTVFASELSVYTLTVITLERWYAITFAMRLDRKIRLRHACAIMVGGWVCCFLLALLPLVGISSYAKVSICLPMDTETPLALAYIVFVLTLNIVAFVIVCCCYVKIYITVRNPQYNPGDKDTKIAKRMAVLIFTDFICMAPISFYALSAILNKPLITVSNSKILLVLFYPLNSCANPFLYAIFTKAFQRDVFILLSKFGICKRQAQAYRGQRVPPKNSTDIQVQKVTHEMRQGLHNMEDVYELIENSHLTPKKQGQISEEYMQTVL
Method in brief: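 TSHR-expressing HEK293 cells (800 per well) were exposed to compounds for 30 min at room temperature. cAMP was then detected by HTRF competition with cAMP-d2 and anti-cAMP cryptate, read after 1 h at room temperature. Fifteen concentrations, triplicate.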

[8] = qHTS assay to identify small molecule agonists of the hypoxia (HIF-1) signaling pathway - cell viability counter screen (AID 1224844; calls by dose curve; also: nearly all actives have a fitted effect of over 50% in size)
Method in brief: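 Tox21 10K compounds were added to HRE-bla ME-180 cells (0.5% dialyzed FBS) and incubated 17 hrs at 37C; ATP-based CellTiter-Glo luminescence then reported cell viability in the same wells.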

[9] = qHTS assay to identify small molecule agonists of H2AX (AID 1224845; active = well fitted activation curve with a large enough effect in the signal ratio in the repeat runs, not every such curve was filed as active; the % refers to the signal ratio)
Method in brief: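 Wild-type CHO-K1 cells plated overnight, then exposed 3 hr at 37C to compounds at 15 concentrations (0.76% DMSO). Lysed, then HTRF anti-pH2AX(S139)-cryptate/anti-H2AX-d2 detection after 24 hr at room temperature; emissions 665 and 620 nm.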

[10] = qHTS assay to identify small molecule agonists of the hypoxia (HIF-1) signaling pathway (AID 1224846; active = well fitted activation curve with a large enough effect in the signal ratio in the repeat runs, not every such curve was filed as active; the % refers to the signal ratio)
Method in brief: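 Steps: seed ME-180 HRE-bla cells (2,000/well, 0.5% dialyzed FBS); incubate 5 hrs at 37C; pin-transfer compounds or DMSO; incubate 17 hrs; add LiveBLAzer B/G substrate CCF4-AM; measure reporter activation by FRET.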

[11] = qHTS RealTime-Glo MT Cell Viability Assay in HepG2 cells - 24 hour (AID 1224867); also: nearly all actives have a fitted effect of over 50% in size
Method in brief: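 HepG2 suspension premixed with RealTime-Glo reagents is plated at 600 cells per well and left 5 h at 37 C/5% CO2. Compounds in DMSO then go in, and bioluminescence reflecting viable cell number is recorded over 40 h.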

[12] = qHTS RealTime-Glo MT Cell Viability Assay in HEK293 cells - 32 hour (AID 1224868); also: nearly all actives have a fitted effect of over 50% in size; also: potency is read from the fitted curve at half-maximal effect
Method in brief: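 Reads taken at 0, 8, 16, 24, 32 and 40 h from the same wells. HEK293 cells (600/well) carried RealTime-Glo reagents from seeding, with compound added after a 5 h settle at 37 C.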

[13] = A CellTox Green Cytotoxicity Assay to monitor cytotoxicity in HEK293 cells - 0 hour (AID 1224869); also: nearly all actives have a fitted effect of over 50% in size
Method in brief: (§1)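 Cytotoxicity was tracked continuously in HEK293 cells by a DNA-binding dye excluded from viable cells. Compounds were transferred in DMSO 5 h after seeding; fluorescence was recorded at intervals up to 40 h.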

[14] = qHTS RealTime-Glo MT Cell Viability Assay in HepG2 cells - 40 hour (AID 1224870); also: nearly all actives have a fitted effect of over 50% in size
Method in brief: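 HepG2 cells mixed with RealTime-Glo MT reagents (NanoLuc plus cell-permeant prosubstrate) were seeded at 600 cells/well, incubated 5 h at 37 C/5% CO2, then pinned with compounds in DMSO; nonlytic luminescence tracked viability during 40 h treatment.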

[15] = A CellTox Green Cytotoxicity Assay to monitor cytotoxicity in HEK293 cells - 40 hour (AID 1224871); also: nearly all actives have a fitted effect of over 45% in size
Method in brief: as §1

[16] = qHTS assay to identify small molecule antagonists of the estrogen related receptor signaling pathway with the pleiotropic PPARgamma coactivator (PGC) from Tox21 10K library (AID 1224841; call rule not given here)
Method in brief: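 Antagonism in this quantitative HTS is taken from loss of luciferase signal in PGC/ERR cells. Cells (2,000/well) are treated with compounds in DMSO after a 6 h settling period and read by One-Glo luminescence after 18 h.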

[17] = qHTS assay to identify small molecule agonists of the estrogen related receptor signaling pathway with the pleiotropic PPARgamma coactivator (PGC) from Tox21 10K library (AID 1224842); also: nearly all actives have a fitted effect of over 15% in size
Method in brief: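 PGC/ERR reporter cells (NTP line) were seeded 2,000 per well, rested 6 h at 37 C/5% CO2, then pin-dosed with compounds in DMSO for 18 h at 37 C; luciferase read by One-Glo luminescence after 30 min at room temperature.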

[18] = qHTS assay to identify small molecule agonists of H2AX - cell viability counter screen (AID 1224847; calls by dose curve; also: top concentration of the series differs between compounds; nearly all actives have a fitted effect of over 30% in size)
Method in brief: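 Viability of CHO-K1 (wild type) cells after 3 hr compound exposure was measured by CellTiter-Glo luminescence.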

[19] = qHTS assay to identify small molecule antagonists of the estrogen related receptor (ERR) signaling pathway from Tox21 library (AID 1224848); also: nearly all actives have a fitted effect of over 50% in size
Method in brief: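 Cells: ERR line, 2,000/well; 6 h preincubation 37 C/5% CO2. Cpd in DMSO via pin tool; 18 h, 37 C. ONE-Glo, 30 min RT, luminescence.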

[20] = qHTS assay to identify small molecule agonists of the estrogen related receptor (ERR) signaling pathway from Tox21 library (AID 1224849; calls by dose curve; also: nearly all actives have a fitted effect of over 15% in size); conditions: ERR reporter cell line, ONE-Glo luciferase, 18 h; at 92.4 µM (top of the series) unless noted
Method in brief: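 Agonist signal is luciferase luminescence from an ERR reporter cell line treated 18 h at 37 C with DMSO-dissolved compounds, read 30 min after ONE-Glo addition at room temperature.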

SMILES	Potency [1]	Potency [2]	Potency [3]	Potency [4]	Potency [5]	Potency [6]	Potency [7]	Potency [8]	Potency [9]	outcome [10]	Potency [11]	Potency [12]	Potency [13]	Potency [14]	Potency [15]	Potency [16]	Potency [17]	Potency [18]	Potency [19]	activity change, positive = activation [20]
COC(C)CCO (stereo not drawn)	inactive	inactive	inactive	inactive	inactive	inactive	inactive	inactive	inactive	inactive	inactive	inactive	inactive	inactive	inactive	–	–	–	–	–
CCCCNCCCC	inactive	inactive	inactive	inactive	–	inactive	inactive	inactive	inactive	inactive	inactive	inactive	inactive	inactive	inactive	inactive	inactive	inactive	inactive	0.877%
CC1=C(O)C(=O)OC1C (stereo not drawn)	inactive	inactive	inactive	inactive	inactive	inactive	inactive	inactive	inactive	inactive	inactive	inactive	inactive	–	inactive	–	–	inactive	–	–
NCCCN1CCN(CCCN)CC1	inactive	inactive	inactive	inactive	inactive	inactive	inactive	inactive	inactive	inactive	inactive	inactive	inactive	inactive	inactive	–	–	–	–	–
Nc1ccc2ccccc2c1S(=O)(=O)O	32.4 µM (active)	inactive	inactive	inactive	22.1 µM (active)	inactive	inactive	inactive	–	inactive	inactive	inactive	inactive	inactive	inactive	–	–	inactive	–	–
CCCCCCC	inactive	inactive	inactive	inactive	inactive	inactive	inactive	–	–	inactive	inactive	inactive	inactive	inactive	inactive	–	–	inactive	–	–
CC1=CC(=O)CC(C)(C)C1=O	inactive	inactive	inactive	inactive	inactive	inactive	inactive	inactive	inactive	inactive	inactive	inactive	inactive	inactive	inactive	–	–	inactive	–	–
O=Cc1ccc(F)c(Br)c1	inactive	inactive	inactive	inactive	inactive	inactive	inactive	inactive	inactive	inactive	inactive	inactive	inactive	inactive	inactive	–	–	inactive	–	–
CC(=O)Nc1ccc(C)c(Cl)c1	inactive	inactive	inactive	inactive	inactive	inactive	inactive	inactive	inactive	inactive	inactive	inactive	inactive	inactive	inactive	–	–	inactive	–	–
CCN(CC)CCNC(=O)COc1ccc(Cl)cc1	inactive	inactive	inactive	inactive	inactive	inactive	inactive	inactive	–	inactive	inactive	inactive	inactive	inactive	inactive	–	–	inactive	–	–
C=C(C)C(=O)OCCOP(=O)(O)O	inactive	inactive	inactive	inactive	inactive	inactive	inactive	inactive	inactive	inactive	inactive	inactive	inactive	inactive	inactive	–	–	inactive	–	–
CCc1cc2cc(OC)c(OC)cc2c(Cc2ccccc2)n1	inactive	inactive	inactive	inactive	–	inactive	inactive	inactive	–	inactive	inactive	16.9 µM (active)	inactive	–	inactive	inactive	inactive	inactive	inactive	-12.2% [at 42.5 µM]
Cc1c[nH]c(=S)[nH]c1=O	inactive	inactive	inactive	inactive	inactive	inactive	–	inactive	inactive	inactive	inactive	inactive	inactive	inactive	inactive	–	–	inactive	–	–
C=CCc1cc(OC)c(O)c(C(=O)NCCO)c1	inactive	inactive	inactive	inactive	inactive	inactive	inactive	–	inactive	inactive	inactive	inactive	inactive	inactive	inactive	–	–	–	–	–
COc1cc(N)c(Cl)cc1C(=O)NC1CCN(Cc2ccccc2)CC1	inactive	inactive	inactive	inactive	6.68 µM (active)	inactive	inactive	inactive	inactive	–	inactive	19 µM (active)	inactive	inactive	inactive	–	–	inactive	–	–
CCN(O)CC	inactive	inactive	inactive	inactive	inactive	inactive	–	inactive	inactive	inactive	inactive	inactive	inactive	inactive	inactive	–	–	inactive	–	–
